The structures appear in SMILES notation. Activity calls are given as the source filed them.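 The calls were made as follows, unless noted: active = fluorescence slope higher than the sample average by over 3 SD (cut at about -0.22 in these data, passing the limit was not always enough); inactive = the rest.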

A short description of test [1]: inhibitors of TNFa-induced NFkB p65 translocation, primary screen, imaging, HUVEC, MLSMR starter and 10KST1 sets (AID 438;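 active = inhibition above 20% together with a positive visual image hit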;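 also: compound added about 3h40 before a 20 min TNFalpha stimulation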;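 as to inhibition: signal is the nuclear over cytoplasmic p65 intensity ratio per well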). Conditions: HUVEC TNFa-induced p65 nuclear translocation; cell count: measured here: nuclei count (cytotoxicity indicator), at 2.08 µM; inhibition: at 2 µM, stronger effect = higher value, 0% TNFa-plus-vehicle, 100% no-TNFa wells.
Test [2] can be described thus: reduction of polyQ htt aggregates in cells – imaging, exon1htt(103Q)mCFP cells, high-content imaging, primary screen (AID 483;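 active = visual image review flags a hit and inhibition of aggregation exceeds 20%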;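 also: compound exposure lasted 3 days before fixation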;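 as to nuclei count: percent of the per-plate median nuclei count of sample wells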). Particulars: exon1htt(103Q)mCFP cell line, aggregate imaging, at 2 µM; inhibition of aggregation: stronger effect = higher value; nuclei count: measured here: cell count, toxicity.
A short description of test [3]: endothelial E-selectin expression blockers – imaging, HUVEC, immunofluorescence, MLSMR starter and 10KST1 sets, primary screen (AID 487;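 active = visually confirmed hit in the image check and inhibition above 20%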;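 as to inhibition: signal is fraction of cell area covered by stained E-selectin grains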;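 as to nuclei count: 100% = median nuclei count of all wells on the same plate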). Conditions: HUVEC TNFalpha-induced E-selectin immunofluorescence imaging, at 2 µM; inhibition: stronger effect = higher value; nuclei count: measured here: cell number, toxicity.
The target in test [4] is Voltage-gated potassium channel subunit beta-2 (Rattus norvegicus) (UniProt P62483). Put plainly: inhibitors of rat Kvbeta2 reductase activity – biochemical, NADPH fluorescence, primary screen (AID 622).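 Also: slope of raw intensity against log time taken from 70 to 1610 s.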 Particulars: recombinant KvBeta, 4-cyanobenzaldehyde reduction, at 10 µM, stronger effect = higher value.
Chain of Voltage-gated potassium channel subunit beta-2 (Rattus norvegicus) (P62483 whole entry, looked up): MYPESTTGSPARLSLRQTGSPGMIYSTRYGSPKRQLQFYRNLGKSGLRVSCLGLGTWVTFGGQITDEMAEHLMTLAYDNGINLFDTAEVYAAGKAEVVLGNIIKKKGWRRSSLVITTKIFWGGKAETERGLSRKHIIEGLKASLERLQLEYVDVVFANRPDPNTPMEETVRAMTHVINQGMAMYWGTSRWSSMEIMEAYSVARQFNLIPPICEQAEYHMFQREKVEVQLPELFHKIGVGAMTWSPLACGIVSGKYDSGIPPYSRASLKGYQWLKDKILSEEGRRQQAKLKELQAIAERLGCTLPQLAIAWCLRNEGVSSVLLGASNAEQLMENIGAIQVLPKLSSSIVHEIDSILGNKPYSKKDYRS
Test [5] has the same target. Put plainly: enhancers of rat Kvbeta2 NADPH turnover – biochemical, NADPH fluorescence, primary screen (AID 623;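 active = NADPH fluorescence slope more negative than the mean of all samples by about 3 SD, 99.7% confidence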;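 also: fluorescence intensity change per second fitted from 20 to 320 s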). Particulars: Recombinant KvBeta, NADPH fluorescence decrease slope, 10 min; at 10 µM; stronger effect = lower value.
Test [6] has as its target Alpha-2C adrenergic receptor (Homo sapiens) (UniProt P18825). The test is described as follows: compounds altering alpha2C-coupled GIRK flux – cell-based, HEK293 alpha2C/GIRK1/2, thallium flux, primary screen (AID 624;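 active = fluorescence slope after compound addition differing from the mean of all screened samples at 99.7% confidence, in either direction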;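 also: slope of fluorescence ratio to pre-addition baseline per second over 15 to 24 s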). Conditions: thallium flux BTC fluorescence, at 10 µM, actives lie on both sides.
A short description of test [7]: blockers of RIG-like receptor reporter activation – cell-based, Sendai virus stimulus, luciferase, 10K MLSCN set, TLR/RLR signaling modifier project, primary screen (AID 602276;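 active = inhibition at or above 50% at 10 µM; inactive = inhibition below 50%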;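 also: firefly luciferase from ISG56 promoter only with Renilla not read in this screen; 0% = Sendai virus plus DMSO and 100% = medium plus DMSO without virus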). Particulars: HEK293 RL24 IRF3 luciferase reporter, at 10 µM, stronger effect = higher value. (In a reporter assay the amount or activity of a reporter protein is the signal.)
The nature of test [8]: TLR3 IRF3 reporter activation blockers – cell-based, poly I:C stimulus, luciferase, 10K MLSCN set, primary screen (AID 602277;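 active = inhibition of the reporter signal at or above 50%; inactive = inhibition below 50%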). Conditions: HEK293-TLR3 RL24 IRF3 luciferase reporter, at 10 µM, stronger effect = higher value.

Chain of Alpha-2C adrenergic receptor (Homo sapiens) (P18825 whole entry, looked up): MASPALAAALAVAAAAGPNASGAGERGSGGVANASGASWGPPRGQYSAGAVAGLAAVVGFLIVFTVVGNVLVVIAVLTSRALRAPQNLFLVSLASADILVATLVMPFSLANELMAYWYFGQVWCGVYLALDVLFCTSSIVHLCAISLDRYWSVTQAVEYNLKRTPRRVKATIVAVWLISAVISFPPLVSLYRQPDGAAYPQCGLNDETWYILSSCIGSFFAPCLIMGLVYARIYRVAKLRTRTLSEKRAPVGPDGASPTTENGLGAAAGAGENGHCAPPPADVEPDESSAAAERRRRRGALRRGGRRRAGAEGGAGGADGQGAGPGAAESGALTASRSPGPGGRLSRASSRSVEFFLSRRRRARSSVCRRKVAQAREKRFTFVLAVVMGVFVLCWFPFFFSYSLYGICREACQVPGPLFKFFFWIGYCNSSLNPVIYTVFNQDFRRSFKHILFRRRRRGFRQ

`CCOC(=O)c1[nH]c2ccccc2c1NC(=O)C(C)(C)C`: in test [1], the cell count is 692. The inhibition in test [1] was -10.7% (inactive); in test [3], -30.2% (inactive); in test [7], 13.4% (inactive); in test [8], 45.1% (inactive). In test [2], the inhibition of aggregation was -8.7% (inactive). Also, the nuclei count is 117% in test [2] and 105% in test [3]. Moreover, the fluorescence slope in test [4] is -0.586 (inactive). For the same molecule, the NADPH fluorescence slope in test [5] was -4.7e-05 (inactive). Further, in test [6], the slope is 0.00597 (inactive).

On to `COc1cc(S(=O)(=O)N2CCOCC2)ccc1NC(=O)COC(=O)C12CC3CC(CC(C3)C1)C2`, for which the cell count in test [1] is 533. Also, the inhibition in test [1] was -24.9% (inactive); in test [3], 27.1% (inactive); in test [7], 8.59% (inactive); in test [8], 19.8% (inactive). Also, the inhibition of aggregation in test [2] is -8.6% (inactive). In addition, the nuclei count in test [2] was found to be 108%; in test [3], 89.4%. For the same molecule, the fluorescence slope in test [4] was -0.258 (inactive). Moreover, the NADPH fluorescence slope in test [5] was 2.4e-06 (inactive). In addition, the slope in test [6] is 0.00665 (inactive).

With `CCOC(=O)c1oc2ccccc2c1CSc1nnnn1-c1ccc(C)cc1`, the cell count in test [1] is 371. The inhibition in test [1] is -3.4% (inactive); in test [3], -60.7% (inactive); in test [7], -16.8% (inactive); in test [8] it was 1.2% (inactive). Moreover, the inhibition of aggregation in test [2] is 8.2% (inactive). Further, the nuclei count was 88.1% in test [2] and 106% in test [3]. In addition, the fluorescence slope in test [4] is -0.613 (inactive). Moreover, the NADPH fluorescence slope in test [5] was -2.5e-05 (inactive). Further, the slope in test [6] is 0.00768 (inactive).

Turning to `C=CCSc1nnc(NC(=O)c2ccc(S(=O)(=O)NCC3CCCO3)cc2)s1` (stereo not drawn), the cell count in test [1] was 245. In addition, the inhibition in test [1] was 5.1% (inactive); in test [3], -146% (inactive); in test [7], 4.11% (inactive); in test [8] it was 11% (inactive). Further, the inhibition of aggregation in test [2] was -8.6% (inactive). Also, the nuclei count in test [2] is 88.4%; in test [3], 114%. Moreover, the fluorescence slope in test [4] was -0.496 (inactive). Also, the NADPH fluorescence slope in test [5] was -4.8e-05 (inactive). The slope in test [6] is 0.00603 (inactive).

With `CCCOc1ccc(C2C(C(=O)OC)=CN(CCOC)C=C2C(=O)OC)cc1`, in test [1], the cell count worked out at 356. The inhibition in test [1] is -11.3% (inactive); in test [3] it was -128% (inactive); in test [7], 15.3% (inactive); in test [8], 27.8% (inactive). Besides, the inhibition of aggregation in test [2] was -4.7% (inactive). Further, the values for the nuclei count in test [2] and in test [3] were 116% and 111%, respectively. Also, the fluorescence slope in test [4] was -0.251 (inactive). For the same molecule, the NADPH fluorescence slope in test [5] is 1.3e-05 (inactive). Further, the slope in test [6] was 0.00618 (inactive).

`Cc1cccc(CCNC(=O)C2CCCN(S(=O)(=O)c3cnc[nH]3)C2)c1` (stereo not drawn): the cell count in test [1] was determined as 518. Further, the inhibition was 16.1% (inactive) in test [1], -107% (inactive) in test [3], 30.1% (inactive) in test [7] and 8.46% (inactive) in test [8]. In test [2], the inhibition of aggregation was 21.6% (inactive). The nuclei count in test [2] was determined as 89.8%; in test [3], 107%. Besides, in test [4], the fluorescence slope is -0.523 (inactive). For the same molecule, the NADPH fluorescence slope in test [5] was 6.1e-06 (inactive). In test [6], the slope is 0.0065 (inactive).

Turning to `O=C(c1ccc2c(c1)[nH]c(=S)n1c3ccccc3nc21)N1CCN(c2ncccn2)CC1`, in test [1], the cell count came to 515. Further, the inhibition was 4.8% (inactive) in test [1], -28.7% (inactive) in test [3], 13.2% (inactive) in test [7] and 19.4% (inactive) in test [8]. The inhibition of aggregation in test [2] is -5.1% (inactive). For the same molecule, the results for the nuclei count in test [2] and in test [3] were 105% and 114%, respectively. The fluorescence slope in test [4] was -0.347 (inactive). The NADPH fluorescence slope in test [5] was -1.3e-05 (inactive). The slope in test [6] was 0.00281 (inactive).

In the case of `CCCc1ccc(S(=O)(=O)NCCc2ccncc2)cc1`, in test [1], the cell count was 352. The inhibition in test [1] was -15.7% (inactive); in test [3] it was -94.2% (inactive); in test [7], -3.61% (inactive); in test [8], -11.2% (inactive). Also, in test [2], the inhibition of aggregation was -25.5% (inactive). Also, the nuclei count in test [2] is 109%; in test [3] it was 121%. In test [4], the fluorescence slope is -0.585 (inactive). In addition, the NADPH fluorescence slope in test [5] was -2.4e-05 (inactive). Further, in test [6], the slope was 0.00524 (inactive).

As for `O=C(c1ccco1)N1CCN(C(=O)C2CC(c3ccc(F)cc3)=NO2)CC1` (stereo not drawn), in test [1], the cell count turned out to be 448. Further, the inhibition in test [1] was -12.3% (inactive); in test [3] it was -12.7% (inactive); in test [7], 7.52% (inactive); in test [8], 13.1% (inactive). In addition, the inhibition of aggregation in test [2] was -13.2% (inactive). Further, the nuclei count amounted to 106% in test [2] and 112% in test [3]. In addition, the fluorescence slope in test [4] is -0.622 (inactive). The NADPH fluorescence slope in test [5] was 2.2e-07 (inactive). In addition, the slope in test [6] is 0.00657 (inactive).

On to `Cc1c(C#N)c2ncnc(-c3ccccc3)c2n1-c1ccccc1`, for which the cell count in test [1] is 287. The inhibition is 0.4% (inactive) in test [1], -8.1% (inactive) in test [3], 15.3% (inactive) in test [7] and 34.5% (inactive) in test [8]. In addition, the inhibition of aggregation in test [2] is -11.3% (inactive). Besides, the nuclei count in test [2] came out at 99.5%; in test [3], 108%. Also, the fluorescence slope in test [4] is -0.448 (inactive). The NADPH fluorescence slope in test [5] was -0.000103 (inactive). Further, the slope in test [6] is 0.00601 (inactive).

For `CCOC(=O)C(NC(C)=O)(Nc1ccc(S(=O)(=O)Nc2nccs2)cc1)C(F)(F)F` (stereo not drawn), in test [1], the cell count turned out to be 523. The inhibition was -1% (inactive) in test [1], 4.2% (inactive) in test [3], 14.8% (inactive) in test [7] and 30.2% (inactive) in test [8]. The inhibition of aggregation in test [2] was 27% (inactive). The nuclei count in test [2] is 93.8%; in test [3], 95.9%. In addition, the fluorescence slope in test [4] was -0.645 (inactive). Also, the NADPH fluorescence slope in test [5] was 1.5e-06 (inactive). Besides, the slope in test [6] was 0.00657 (inactive).

For the molecule `COC(=O)n1c(=S)oc2cc(Cl)ccc21`, in test [1], the cell count was 673. In addition, the inhibition in test [1] is 8.2% (inactive); in test [3] it was 16.4% (inactive); in test [7] it was 16.6% (inactive); in test [8], 31.1% (inactive). The inhibition of aggregation in test [2] was -25.1% (inactive). Further, the values for the nuclei count in test [2] and in test [3] were 106% and 93%, respectively. In addition, the fluorescence slope in test [4] was -0.638 (inactive). In addition, in test [5], the NADPH fluorescence slope is 1.8e-05 (inactive). Also, the slope in test [6] was 0.0107 (inactive).

Regarding `CC(C)C(NC(=O)c1ccco1)C(=O)NCC(c1ccco1)N1CCCCC1` (stereo not drawn), in test [1], the cell count worked out at 379. Besides, the inhibition in test [1] is -22% (inactive); in test [3], 0% (inactive); in test [7] it was 3.26% (inactive); in test [8], 14.7% (inactive). Besides, in test [2], the inhibition of aggregation was 6.7% (inactive). In addition, the nuclei count in test [2] turned out to be 99%; in test [3], 97.7%. The fluorescence slope in test [4] is -0.588 (inactive). In addition, in test [5], the NADPH fluorescence slope is -2.6e-05 (inactive). Also, the slope in test [6] was 0.00507 (inactive).

The term inhibition denotes the relative decrease from the control value, in per cent.

The values above are taken from PubChem BioAssay.
